Most compounds without a hit are left out; they make up all but 28% or so of the library.
CYP2C9 act: activators of human CYP2C9. activation factor at 5 µM. P11712. AID 1024. hit rate 1.4% among 96,000. recombinant CYP2C9, luciferin-H conversion, luminescence; active compounds read high; factor 1 = untreated enzyme, 0 = blocked;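 active = activation factor of 2 or more for CYP2C9 at a 5 µM dose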;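 also: 0 = sulfaphenazole-blocked wells and 1 = vehicle-only wells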
CYP2C19 inh: inhibitors of human CYP2C19; P33261; CYP2C19 Supersomes, luciferin-H EGE luminescence, 30 min; inhibition, % at 5 µM; hit rate 21% among 96,000; AID 778;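 active = CYP2C19 inhibition above a set limit at 5 µM in the primary screen, cut at about 50% in these data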;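 also: plate controls were negative control wells for no effect and 2.5 mM tranylcypromine positive control for full effect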
CYP2C9 inh: blocks human cytochrome P450 2C9; inhibition, % at 5 µM; hit rate 20% among 96,000; AID 777; CYP2C9 Supersomes, luciferin-H conversion, luminescence;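 active = blocking of liver enzyme CYP2C9 beyond about 50% at 5 µM, limit read from the data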
PTK2B oligo ant: antagonists of human Pyk2 oligomerization | AID 1347419 | Q293 cells, Pyk2 FERM NanoBiT luminescence; active compounds read low | Q14289 | z-score (the deposit names both 25 µM and 10 µM) | hit rate 0.83% among 99,000;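 active = Z-score of -3 or lower, scaled per plate to the spread of control and sample wells; inactive = z-score above -3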;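 also: negative z-score means lost luminescence so less FERM oligomerization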
Target sequence (Q14289 whole entry, looked up): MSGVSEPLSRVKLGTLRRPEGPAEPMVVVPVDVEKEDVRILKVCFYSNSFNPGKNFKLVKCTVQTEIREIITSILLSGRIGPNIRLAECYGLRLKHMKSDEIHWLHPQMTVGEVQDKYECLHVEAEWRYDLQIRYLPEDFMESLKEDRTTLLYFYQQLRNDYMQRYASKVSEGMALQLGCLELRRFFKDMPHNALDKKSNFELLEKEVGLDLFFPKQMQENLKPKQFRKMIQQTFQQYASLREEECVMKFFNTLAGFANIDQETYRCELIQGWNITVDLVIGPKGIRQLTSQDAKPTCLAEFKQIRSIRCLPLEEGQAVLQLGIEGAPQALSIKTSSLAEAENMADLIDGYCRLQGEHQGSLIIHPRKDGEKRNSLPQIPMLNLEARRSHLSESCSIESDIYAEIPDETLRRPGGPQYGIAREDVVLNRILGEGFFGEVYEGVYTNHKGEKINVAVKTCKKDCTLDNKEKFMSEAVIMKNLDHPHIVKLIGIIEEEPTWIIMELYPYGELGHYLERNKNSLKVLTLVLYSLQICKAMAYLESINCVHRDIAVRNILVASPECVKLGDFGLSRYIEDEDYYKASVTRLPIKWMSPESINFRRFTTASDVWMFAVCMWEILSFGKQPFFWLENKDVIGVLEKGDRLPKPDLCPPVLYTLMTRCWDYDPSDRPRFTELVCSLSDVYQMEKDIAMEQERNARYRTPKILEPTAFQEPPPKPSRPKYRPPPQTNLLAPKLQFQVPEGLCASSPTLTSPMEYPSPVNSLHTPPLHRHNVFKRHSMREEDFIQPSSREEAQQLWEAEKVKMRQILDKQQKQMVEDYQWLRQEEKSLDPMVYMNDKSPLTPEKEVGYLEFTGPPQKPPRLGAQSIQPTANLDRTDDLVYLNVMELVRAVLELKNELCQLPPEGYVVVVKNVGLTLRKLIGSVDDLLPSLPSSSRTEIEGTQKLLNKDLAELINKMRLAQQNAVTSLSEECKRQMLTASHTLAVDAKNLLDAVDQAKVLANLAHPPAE
CYP2C19 act: activators of human cytochrome P450 2C19. P33261. recombinant CYP2C19, luciferin-H EGE luminescence; active compounds read high; 0 = fully inhibited enzyme, 1 = untreated enzyme. activation factor at 5 µM. 96,000 tested, under 10 active. AID 1025;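 active = activation factor of at least 2 at 5 µM in the primary screen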;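 also: 0 = wells with 2.5 mM tranylcypromine and 1 = vehicle-only wells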
Active calls of the source: *; x = no result given.

SMILES	CYP2C9 act	CYP2C19 inh	CYP2C9 inh	PTK2B oligo ant	CYP2C19 act
Cc1ccccc1C(=O)N1CCCN(C(=O)c2ccccc2C)CC1	1	58*	4	-0.38	0.4
Cc1cc(C)c(S(=O)(=O)Nc2nnc(C)s2)c(C)c1	0.1	-2	86*	0.68	1
C=C1N(CCCCCC(=O)O)C(=O)OC12CCCCC2	0.9	0	10	0.63	1
COc1cccc(Nc2nc(-c3sc(N)nc3C)cs2)c1	0.3	59*	74*	-0.13	0.4
O=C(NCC(=O)N(c1ccccc1F)C(C(=O)NCC1CCCO1)c1ccccc1)c1ccco1 (stereo not drawn)	1	10	-2	-0.51	0.9
CCOC(=O)/C(=C/c1c2ccccc2cc2ccccc12)NC(=O)c1ccccc1	0.7	6	28	-0.51	0.9
Cc1ccc(Nc2nc3c([nH]2)c(=O)n(C)c(=O)n3C)cc1	0.4	9	60*	-0.34	0.9
Cc1cccc(-c2nc3ccccc3c3nncn23)c1	0.8	54*	16	-1.8	0.5
O=C(/C=C/c1ccc2c(c1)OCO2)NCCSCc1ccc(Cl)cc1Cl	0.3	21	73*	-0.06	0.8
CC(C)C(=O)Nc1cccc(-c2cn3ccsc3n2)c1	0.9	-3	7	-0.23	1
Cc1c(C(=O)O)oc2ccc(S(=O)(=O)NCc3ccc(F)cc3)cc12	0.3	-7	72*	-0.48	1.1
Cc1nnc(SCc2cc(=O)[nH]c(N3CCCCC3)n2)s1	x	x	x	-0.28	x
COc1ccc(CNC(=O)c2ccccc2SC)cc1	0.8	90*	20	-0.21	0.1
Nc1nc(SCc2ccc([N+](=O)[O-])cc2)nc2nc3c(cc12)CCCC3	x	x	x	0.18	x
O=C(Cn1cc2c(n1)CCCC2)NCc1cccnc1	0.9	11	14	x	0.9
Cc1sc2nc(SCC(=O)C(C)(C)C)n(Cc3ccco3)c(=O)c2c1C	0.3	12	73*	-0.06	0.9
CCCc1ccc(C(=O)N2CCN(c3ccccc3OCC)CC2)cc1	0.2	88*	76*	-2.2	0.1
CC1CCN(C(=O)C2CCN(S(=O)(=O)c3cccc4nonc34)CC2)CC1	0.9	43	7	0.24	0.6
CCCCNC(=O)COC(=O)c1ccc(Cl)c(S(=O)(=O)N2CCCC2)c1	0.8	74*	25	-0.16	0.3
COc1cccc2c(=O)n(CC(=O)N3CCCc4ccccc43)ccc12	0.5	87*	46	x	0.1
CCSc1nnc(NC(=O)CSc2nc3c(cc2C#N)CCCC3)s1	0.5	18	51*	-3.2*	0.8
O=C(CSc1nc2cccnc2n1Cc1ccccc1)NC1CCCCC1	x	x	x	-0.99	x
CCNC(=O)CSc1nc2cc(OC)c(OC)cc2c(=O)n1CCC1=CCCCC1	0.5	52*	52*	x	0.5
CN1CCN(NC(=O)c2cc([N+](=O)[O-])cc([N+](=O)[O-])c2)CC1	1	-5	2	0.05	1
CCOC(=O)c1cccc(NC(=O)c2cccs2)c1	0.4	49	63*	-0.36	0.5
SMILES	CYP2C9 act	CYP2C19 inh	CYP2C9 inh	PTK2B oligo ant	CYP2C19 act
CC(=O)CCc1oc2ccc(NC(C)=O)cc2c1-c1ccc(C)o1	0.8	46	21	-0.54	0.5
CCc1nnc(NC(=O)CSc2nc3ccccc3o2)s1	0.4	2	59*	0.18	1
C=CCSc1nc2ccccc2n1C(=O)/C=C/c1cc(OC)c(OC)c(OC)c1	0.2	55*	78*	-1.7	0.5
COc1cccc(OCCCN2CCN(S(=O)(=O)c3ccc(NC(C)=O)cc3)CC2)c1	0.2	86*	80*	0.72	0.1
CC(C)(C)c1ccc(C(=O)C=[N+]=[N-])cc1	1.2	-23	-22	0.28	1.2
CCC(Oc1ccccc1)C(=O)Nc1nc2ccccc2[nH]1 (stereo not drawn)	0.5	32	52*	-1.4	0.7
CCOc1ccc(Nc2c3c(nc4ncnn24)CC(C)CC3)cc1 (stereo not drawn)	0.6	52*	37	-0.95	0.5
COc1ccc(/C(O)=C2/C(=O)C(=O)N(CCCN(C)C)C2c2ccc(C)o2)cc1Cl (stereo not drawn)	0.7	2	33	x	1
O/N=C/CCn1c(=S)sc2ccccc21	5.1*	50	-409	-0.29	0.5
COc1ccc(C(=O)COC(=O)CSCc2c(C)noc2C)cc1OC	0.7	64*	34	0.4	0.4
CC1=NOC2(C1)N(C)c1ccccc1C2(C)C (stereo not drawn)	0.8	58*	19	0.51	0.4
Cc1cc(C)nc(SCC(=O)Nc2ccc(N3CCOCC3)c(Cl)c2)n1	0.5	36	52*	0.82	0.6
COc1ccccc1C(=O)NCCc1nc2ccccc2[nH]1	0.4	88*	58*	-0.26	0.1
COc1ccc(-c2nnc(SCC(=O)NC(=O)NCc3ccccc3)o2)cc1	1.9	42	-95	0.11	0.6
CCN(CC)S(=O)(=O)c1ccc(NC2c3ccccc3C(=O)N2Cc2ccc3c(c2)OCO3)cc1 (stereo not drawn)	0.9	13	9	x	0.9
Cc1sc2nc(SCc3nc4ccccc4[nH]3)n(Cc3ccco3)c(=O)c2c1C	0.2	17	78*	0.76	0.8
CC(NC(N)=O)C12CC3CC(CC(C3)C1)C2 (stereo not drawn)	0.9	31	14	-0.49	0.7
C#CCSC1=C(C#N)C(c2cccs2)C(C(=O)OCC)=C(C)N1 (stereo not drawn)	0.3	64*	72*	-0.53	0.4
FC(F)(F)c1cc(-c2ccco2)nc(N2CCN(Cc3ccccc3)CC2)n1	0.7	38	33	-0.01	0.6
Cc1ccccc1NC(=O)Cc1cn(C)c2ccccc12	3*	45	-196	0.29	0.6
Clc1ccccc1-c1nnc2sc(-c3ccc(Br)o3)nn12	0.5	80*	47	-0.95	0.2
O=C(Cn1nnc(-c2ccc(Cl)cc2)n1)NCC1CCCCC1	0.7	45	33	-0.49	0.5
Cc1onc(-c2ccccc2Cl)c1C(=O)NCc1nc(-c2ccccc2)no1	0.6	67*	41	-0.54	0.3
C=CCn1c(SCC(=O)Nc2ccc3c(c2)OCO3)nnc1-c1ccccc1	0.5	54*	52*	-0.33	0.5
O=C(Nc1ccc(-c2noc(CCc3ccccc3)n2)cc1)c1cccnc1	0.5	27	55*	-3.3*	0.7
COc1ccc(-n2nnnc2SCC(=O)Nc2cccc(NC(C)=O)c2)cc1OC	0.7	34	32	1.9	0.7
COc1cc(-c2nn3c(-c4ccccn4)nnc3s2)cc(OC)c1OC	0.7	33	28	x	0.7
COc1ccccc1-c1nnc(SCC(=O)c2ccc(C3CCCCC3)cc2)n1Cc1ccco1	0.1	80*	86*	-0.3	0.2
